Data from PubChem BioAssay AID1159580 (chemical genetic matrix, 2015).
The whole screen tested about 5,500 compounds, of which about 2,000 (36%) were called active. About 18% were inconclusive and are not listed. No stated cut-off is given here; in the data, active means normalized growth mostly below about 0.91 (no sharp cut-off); inconclusive means no clear call, values can overlap the other calls; inactive means mostly above about 0.92. The list shows a part of the results.

Experiment: chemical genetic growth profiling, strain panel (AID 1159580);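 further: tested at 20 µM; growth read once vehicle control cultures reached saturation at 30 °C; 1 = growth at the plate median or of vehicle wells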
Conditions: S. cerevisiae deletion strains, growth OD

Measured: normalized growth

CCC(C)COC(=O)/C=C/c1ccc(N=Cc2ccc(OC)cc2)cc1 (stereo unspecified)
active: locus YHR030C, strain SLT2, stronger effect = lower value 0.531 | locus YJL095W, strain BCK1, stronger effect = lower value 0.474 | locus YJR066W, strain TOR1 (second series), stronger effect = lower value 0.241 | locus YLR113W, strain HOG1, stronger effect = lower value 0.696 | locus YPL256C, strain CLN2, stronger effect = lower value 0.798
inactive: locus YAR019C, strain CDC15, stronger effect = lower value 0.961 | locus YBL105C, strain PKC1, stronger effect = lower value 0.968 | locus YBR135W, strain CKS1, stronger effect = lower value 0.969 | locus YBR136W, strain MEC1, stronger effect = lower value 0.969 | locus YBR160W, strain CDC28, stronger effect = lower value 0.978 | locus YDL017W, strain CDC7, stronger effect = lower value 0.98 | locus YDL028C, strain MPS1, stronger effect = lower value 0.984 | locus YDL101C, strain DUN1, stronger effect = lower value 0.948 | locus YDL108W, strain KIN28, stronger effect = lower value 0.965 | locus YDL132W, strain cdc53, stronger effect = lower value 0.958 | locus YDL214C, strain PRR2, stronger effect = lower value 0.845 | locus YDR052C, strain DBF4, stronger effect = lower value 0.969 | locus YDR054C, strain cdc34, stronger effect = lower value 0.964 | locus YDR226W, strain ADK1, stronger effect = lower value 0.955 | locus YDR477W, strain SNF1, stronger effect = lower value 0.842 | locus YER123W, strain YCK3, stronger effect = lower value 0.743 | locus YER133W, strain GLC7, stronger effect = lower value 0.804 | locus YFL009W, strain cdc4, stronger effect = lower value 0.972 | locus YFL029C, strain CAK1, stronger effect = lower value 0.962 | locus YFR003C, strain YPI1, stronger effect = lower value 0.968 | locus YFR019W, strain FAB1, stronger effect = lower value 0.843 | locus YFR028C, strain CDC14, stronger effect = lower value 0.952 | locus YGR040W, strain KSS1, stronger effect = lower value 0.811 | locus YGR052W, strain FMP48, stronger effect = lower value 0.779 | locus YGR092W, strain DBF2, stronger effect = lower value 0.646 | locus YHR079C, strain IRE1, stronger effect = lower value 0.814 | locus YHR082C, strain KSP1, stronger effect = lower value 0.852 | locus YHR205W, strain SCH9, stronger effect = lower value 0.662 | locus YIL147C, strain SLN1, stronger effect = lower value 0.965 | locus YJL128C, strain PBS2, stronger effect = lower value 0.921 | locus YJL157C, strain FAR1, stronger effect = lower value 0.864 | locus YJR016C, strain ILV3, stronger effect = lower value 0.963 | locus YJR066W, strain TOR1, stronger effect = lower value 0.794 | locus YKL048C, strain ELM1, stronger effect = lower value 0.805 | locus YKL067W, strain YNK1, stronger effect = lower value 0.873 | locus YKL101W, strain HSL1, stronger effect = lower value 0.831 | locus YKL193C, strain SDS22, stronger effect = lower value 0.962 | locus YKL203C, strain TOR2, stronger effect = lower value 0.826 | locus YLR133W, strain CKI1, stronger effect = lower value 0.825 | locus YLR403W, strain SFP1, stronger effect = lower value 0.742 | locus YML070W, strain DAK1, stronger effect = lower value 0.814 | locus YMR001C, strain CDC5, stronger effect = lower value 0.964 | locus YMR205C, strain PFK2 (second series), stronger effect = lower value 0.861 | locus YMR277W, strain FCP1, stronger effect = lower value 0.966 | locus YNL006W, strain LST8, stronger effect = lower value 0.972 | locus YNL020C, strain ARK1, stronger effect = lower value 0.836 | locus YNL161W, strain CBK1, stronger effect = lower value 0.97 | locus YNL183C, strain NPR1, stronger effect = lower value 0.795 | locus YNL207W, strain RIO2, stronger effect = lower value 0.947 | locus YNL222W, strain SSU72, stronger effect = lower value 0.972 | locus YNL307C, strain MCK1 (second series), stronger effect = lower value 0.783 | locus YOL078W, strain AVO1, stronger effect = lower value 0.958 | locus YOL136C, strain PFK27, stronger effect = lower value 0.755 | locus YOR061W, strain CKA2, stronger effect = lower value 0.803 | locus YOR119C, strain RIO1, stronger effect = lower value 0.816 | locus YOR231W, strain MKK1, stronger effect = lower value 0.785 | locus YOR329C, strain SCD5, stronger effect = lower value 0.975 | locus YPL031C, strain PHO85, stronger effect = lower value 0.819 | locus YPL153C, strain RAD53, stronger effect = lower value 0.83 | locus YPL204W, strain HRR25, stronger effect = lower value 0.719 | locus YPL209C, strain IPL1, stronger effect = lower value 0.959 | locus YPR025C, strain CCL1, stronger effect = lower value 0.968 | locus YPR106W, strain ISR1, stronger effect = lower value 0.951 | locus YPR111W, strain DBF20, stronger effect = lower value 0.944 | strain NNK1, stronger effect = lower value 0.941 | strain TSCII, stronger effect = lower value 0.95
